Laboratory results from PubChem BioAssay.
Activity calls are given as the source filed them.

Tests used:
[1] = binders of probe aFSTL3 on microarray, primary screen, stem cell growth factor project, biochemical, small-molecule microarray, fluorescence 635/667 (AID 1064); details: higher = more signal;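 note: measures binding of the biotinylated anti-FSTL3 antibody to printed compounds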
[2] = binders from COS7 lysate, DM2A8 probe, primary screen, torsin A project, cell lysate, small-molecule microarray, fluorescence 635/667 (AID 1065); details: higher = more signal, COS7 lysate expressing mutant human TOR1A
[3] = binders of probe aFGF2 on microarray, primary screen, stem cell growth factor project, biochemical, small-molecule microarray, fluorescence 635/667 (AID 1067); details: higher = more signal;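 note: measures binding of biotinylated aFGF2 protein to printed compounds on slides; z-score merges feature fluorescence and signal-to-noise across triplicate slides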
[4] = binders of probe aFGF10 on microarray, primary screen, stem cell growth factor project, biochemical, small-molecule microarray, fluorescence 635/667 (AID 1071); details: higher = more signal;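 note: score merges 667 nm spot intensity and signal to noise from triplicate slides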
[5] = biological target: Neurogenic locus notch homolog protein 2 (Homo sapiens) (UniProt Q04721); test: Notch2 binders on small-molecule microarrays, primary screen, biochemical, small-molecule microarray, 635 nm fluorescence, stem cell growth factors (AID 1073); details: Notch2 binding, higher = more signal
[6] = biological target: Pro-neuregulin-1, membrane-bound isoform (Homo sapiens) (UniProt Q02297); test: NRG1 binders on small-molecule microarrays, primary screen, psychiatric disease protein project, biochemical, small-molecule microarray, fluorescence 635/667 (AID 1075); details: NRG1 binding, 635 nm fluorescence, higher = more signal;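 note: score combines 667 nm spot fluorescence with signal to noise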
Sequence of Pro-neuregulin-1, membrane-bound isoform (Homo sapiens) (Q02297 whole entry, looked up, the tested form may be a part, canonical isoform): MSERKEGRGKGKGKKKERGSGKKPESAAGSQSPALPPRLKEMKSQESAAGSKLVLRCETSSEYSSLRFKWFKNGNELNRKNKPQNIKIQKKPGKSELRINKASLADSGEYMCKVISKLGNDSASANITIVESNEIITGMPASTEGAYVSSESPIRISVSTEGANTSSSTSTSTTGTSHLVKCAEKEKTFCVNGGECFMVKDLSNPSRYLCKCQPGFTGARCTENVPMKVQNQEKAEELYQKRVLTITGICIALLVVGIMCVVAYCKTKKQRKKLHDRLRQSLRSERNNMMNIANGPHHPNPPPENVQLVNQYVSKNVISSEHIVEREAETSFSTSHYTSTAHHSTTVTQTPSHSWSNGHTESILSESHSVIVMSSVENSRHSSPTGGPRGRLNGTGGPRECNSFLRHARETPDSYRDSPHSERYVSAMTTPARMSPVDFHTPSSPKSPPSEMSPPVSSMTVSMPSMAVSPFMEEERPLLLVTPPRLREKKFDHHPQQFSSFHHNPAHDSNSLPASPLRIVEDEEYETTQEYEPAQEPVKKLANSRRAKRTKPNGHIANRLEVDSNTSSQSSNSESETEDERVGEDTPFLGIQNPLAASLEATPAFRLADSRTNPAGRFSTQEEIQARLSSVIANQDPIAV

[7] = test system: Neuregulin-1 EGF-like domain; test: binders of neuregulin-1 EGF-like domain, primary screen, biochemical, small-molecule microarray, 635 nm fluorescence (AID 1081); details: small-molecule microarray binding, higher = more signal;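 note: binding of the protein to compounds printed on small-molecule microarray slides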
[8] = FRG1 promoter luciferase signal modulators, primary screen, FRG1 inhibition for FSHD, cell-based, C2C12 myotubes, firefly/Renilla luciferase, luminescence (AID 1084); details: higher = more signal, called active from +8 up or from −8 down
[9] = binders of probe aFST on microarray, primary screen, stem cell growth factor project, biochemical, small-molecule microarray, fluorescence 635/667 (AID 1086); details: higher = more signal;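 note: score merges 667 nm fluorescence with signal-to-noise of each printed compound spot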
[10] = binders of probe aHhip on microarray, primary screen, stem cell growth factor project, biochemical, small-molecule microarray, fluorescence 635/667 (AID 1087); details: higher = more signal;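 note: score merges spot fluorescence at 667nm with spot signal to noise ratio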
[11] = test system: PRMT1 (protein arginine N-methyltransferase 1); test: PRMT1 binders on small-molecule microarrays, primary screen, biochemical, small-molecule microarray, 635 nm fluorescence (AID 1088); details: small-molecule microarray binding, higher = more signal;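 note: binding of Prmt1 protein to compounds spotted on small-molecule microarray slides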
[12] = yeast growth modulation, basal conditions, primary screen, YJM789 clinical isolate, OD600, 24 h (AID 1089);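 note: growth of clinical yeast isolate S. cerevisiae YJM 789 seeded 1000 cells per well; test concentration not given here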; details: S. cerevisiae YJM789 growth, higher = more signal, called active from +8 up or from −8 down
[13] = fission yeast growth modulation, primary screen, strain 972, OD600, 24 h, no modulator (AID 1090);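 note: basal condition with compound alone and no growth modifier present; test concentration not given here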; details: S. pombe 972 growth, higher = more signal, called active from +8 up or from −8 down
[14] = S. cerevisiae growth modulation with rapamycin, primary screen, strain BY4716, OD600, 96 h (AID 1091); details: higher = more signal, called active from +8 up or from −8 down; note: test concentration not given here
[15] = biological target: Torsin-1A-interacting protein 2 (Homo sapiens) (UniProt Q8NFQ8); test: LULL1 binders on small-molecule microarray, primary screen, cell lysate, human LULL1 lysate, 635/667 nm fluorescence (AID 1092); details: hLULL1 lysate binding, 635 nm fluorescence, higher = more signal;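 note: probe is lysate of COS7 cells overexpressing human LULL1; score merges per-feature 667 nm fluorescence with signal-to-noise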
Sequence of Torsin-1A-interacting protein 2 (Homo sapiens) (Q8NFQ8 whole entry, looked up): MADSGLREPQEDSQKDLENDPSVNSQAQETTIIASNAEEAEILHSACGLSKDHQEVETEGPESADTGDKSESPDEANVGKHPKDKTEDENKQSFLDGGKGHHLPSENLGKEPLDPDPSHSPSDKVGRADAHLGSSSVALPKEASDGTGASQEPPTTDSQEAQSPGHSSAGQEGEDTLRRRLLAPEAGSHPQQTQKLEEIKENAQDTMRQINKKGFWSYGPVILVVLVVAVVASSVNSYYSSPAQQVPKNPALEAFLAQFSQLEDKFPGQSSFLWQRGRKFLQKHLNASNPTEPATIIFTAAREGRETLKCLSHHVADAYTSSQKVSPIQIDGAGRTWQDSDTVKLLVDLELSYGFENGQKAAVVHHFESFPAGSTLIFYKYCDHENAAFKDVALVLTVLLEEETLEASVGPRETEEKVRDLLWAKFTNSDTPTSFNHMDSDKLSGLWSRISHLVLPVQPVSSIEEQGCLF

[16] = E. coli growth modulation, two-sided OD650, primary screen, E. coli filamentation project, strain DRC41, 24 h (AID 1093); details: OD650, 24 h, higher = more signal, called active from +8 up or from −8 down;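 note: MC1000 strain lacking acrAB efflux and sulA so SOS filamentation is blocked; test concentration not given here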
[17] = small-molecule microarray binders of probe aLefty2, primary screen, biochemical, biotinylated probe, 635/667 nm fluorescence (AID 1094); details: higher = more signal;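 note: score merges spot fluorescence near 667 nm with spot signal-to-noise ratio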
[18] = test system: Noggin (protein binding on small-molecule microarray); test: Noggin binders on small-molecule microarray, primary screen, biochemical, 635/667 nm fluorescence (AID 1095); details: 635 nm fluorescence, higher = more signal;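 note: score merges 667 nm feature fluorescence with signal to noise over triplicate slides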
[19] = biological target: Neurogenic locus notch homolog protein 3 (Homo sapiens) (UniProt Q9UM47); test: NOTCH3 binders on small-molecule microarray, primary screen, biochemical, 635/667 nm fluorescence (AID 1096); details: NOTCH3 binding, 635 nm fluorescence, higher = more signal
Sequence of Neurogenic locus notch homolog protein 3 (Homo sapiens) (Q9UM47 whole entry, looked up): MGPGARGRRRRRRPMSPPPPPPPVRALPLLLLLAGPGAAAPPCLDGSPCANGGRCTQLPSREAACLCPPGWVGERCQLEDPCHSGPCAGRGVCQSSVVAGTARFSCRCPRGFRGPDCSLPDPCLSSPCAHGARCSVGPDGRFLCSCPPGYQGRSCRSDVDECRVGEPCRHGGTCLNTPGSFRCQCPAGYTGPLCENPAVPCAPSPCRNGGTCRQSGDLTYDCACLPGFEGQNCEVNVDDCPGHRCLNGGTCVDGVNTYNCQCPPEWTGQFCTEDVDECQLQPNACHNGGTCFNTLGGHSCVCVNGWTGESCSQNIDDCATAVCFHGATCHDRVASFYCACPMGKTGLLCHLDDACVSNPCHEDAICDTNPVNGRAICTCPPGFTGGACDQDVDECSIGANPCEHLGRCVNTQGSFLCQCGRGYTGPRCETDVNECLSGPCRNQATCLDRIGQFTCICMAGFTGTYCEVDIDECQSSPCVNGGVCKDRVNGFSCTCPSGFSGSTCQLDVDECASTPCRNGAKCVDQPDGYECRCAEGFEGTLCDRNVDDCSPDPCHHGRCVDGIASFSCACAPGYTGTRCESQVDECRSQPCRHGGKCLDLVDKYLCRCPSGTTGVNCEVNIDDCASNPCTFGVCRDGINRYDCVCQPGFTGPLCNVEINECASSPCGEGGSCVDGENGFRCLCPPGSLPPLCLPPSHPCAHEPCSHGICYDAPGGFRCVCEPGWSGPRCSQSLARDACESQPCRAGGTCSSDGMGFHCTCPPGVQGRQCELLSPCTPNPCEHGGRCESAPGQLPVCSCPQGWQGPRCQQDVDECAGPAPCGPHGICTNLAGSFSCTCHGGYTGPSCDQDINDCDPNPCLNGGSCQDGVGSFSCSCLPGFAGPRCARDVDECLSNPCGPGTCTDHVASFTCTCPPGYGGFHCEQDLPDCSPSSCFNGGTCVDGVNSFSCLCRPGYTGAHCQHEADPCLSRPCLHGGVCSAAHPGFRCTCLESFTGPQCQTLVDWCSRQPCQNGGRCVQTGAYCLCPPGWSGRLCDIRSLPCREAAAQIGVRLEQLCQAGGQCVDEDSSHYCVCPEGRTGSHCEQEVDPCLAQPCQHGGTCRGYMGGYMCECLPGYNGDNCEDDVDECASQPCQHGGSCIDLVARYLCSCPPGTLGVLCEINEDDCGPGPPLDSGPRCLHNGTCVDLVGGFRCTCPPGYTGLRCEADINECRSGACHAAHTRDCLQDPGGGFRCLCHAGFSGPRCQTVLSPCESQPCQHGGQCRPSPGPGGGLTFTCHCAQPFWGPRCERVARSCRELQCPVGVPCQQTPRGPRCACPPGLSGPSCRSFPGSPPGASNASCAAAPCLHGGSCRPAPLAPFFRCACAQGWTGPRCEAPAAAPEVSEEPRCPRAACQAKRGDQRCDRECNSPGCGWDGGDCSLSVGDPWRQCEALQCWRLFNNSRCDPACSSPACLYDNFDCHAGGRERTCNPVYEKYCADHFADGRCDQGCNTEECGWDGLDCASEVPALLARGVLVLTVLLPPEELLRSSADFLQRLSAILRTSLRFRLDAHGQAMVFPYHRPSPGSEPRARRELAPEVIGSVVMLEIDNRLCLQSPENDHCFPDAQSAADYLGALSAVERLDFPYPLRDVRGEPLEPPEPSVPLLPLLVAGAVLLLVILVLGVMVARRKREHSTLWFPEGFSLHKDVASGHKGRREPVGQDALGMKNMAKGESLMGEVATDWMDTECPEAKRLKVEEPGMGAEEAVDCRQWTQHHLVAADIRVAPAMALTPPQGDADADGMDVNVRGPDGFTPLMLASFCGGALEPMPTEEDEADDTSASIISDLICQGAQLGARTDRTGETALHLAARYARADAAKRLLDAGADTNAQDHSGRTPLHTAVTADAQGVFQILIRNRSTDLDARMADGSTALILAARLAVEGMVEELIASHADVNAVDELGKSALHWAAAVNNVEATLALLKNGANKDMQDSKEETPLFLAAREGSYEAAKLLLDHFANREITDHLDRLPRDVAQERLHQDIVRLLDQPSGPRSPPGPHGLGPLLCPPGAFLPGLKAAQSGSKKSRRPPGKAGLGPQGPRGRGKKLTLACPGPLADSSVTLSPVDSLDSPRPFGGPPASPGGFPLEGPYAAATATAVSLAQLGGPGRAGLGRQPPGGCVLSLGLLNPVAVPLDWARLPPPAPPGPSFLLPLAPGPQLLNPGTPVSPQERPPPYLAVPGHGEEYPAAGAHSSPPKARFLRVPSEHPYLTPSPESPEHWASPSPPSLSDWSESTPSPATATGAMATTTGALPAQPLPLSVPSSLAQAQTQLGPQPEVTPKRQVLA

[20] = small-molecule microarray binders of probe aEGFR, primary screen, biochemical, biotinylated probe, 635/667 nm fluorescence (AID 1097); details: higher = more signal;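 note: probe is a biotinylated anti-EGFR antibody binding compounds printed on slides; score combines fluorescence near 667 nm and signal to noise of each spot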

Compound	composite z-score [1]	composite z-score [2]	composite z-score [3]	composite z-score [4]	composite z-score [5]	composite z-score [6]	composite z-score [7]	z-score [8]	composite z-score [9]	composite z-score [10]	composite z-score [11]	z-score [12]	z-score [13]	z-score [14]	composite z-score [15]	z-score [16]	composite z-score [17]	composite z-score [18]	composite z-score [19]	composite z-score [20]
NC(=O)NCC#Cc1ccc2c(c1)[C@]1(C(=O)N2)[C@H](c2ccccc2OCCO)N2[C@H](c3ccccc3)[C@H](c3ccccc3)OC(=O)[C@H]2[C@@H]1C(=O)N1CCN(c2ncccn2)CC1	0.533	0.195	-0.0145	0.499	0.583	1.19	1.07	-0.112 (inactive)	0.315	-0.0994	1.54	1.73 (inactive)	0.0422 (inactive)	4.25 (inactive)	2.7	2.9 (inactive)	0.276	1.17	1.02	-0.0286
C=CCNC(=O)[C@H]1[C@@H]2C(=O)O[C@@H](c3ccccc3)[C@@H](c3ccccc3)N2[C@@H](c2ccccc2OCCO)[C@]12C(=O)N(C(=O)OCCOC)c1ccc(C#CCC(C(=O)OC)C(=O)OC)cc12	-0.257	0.864	0.0556	0.408	1.34	1.47	1.22	-0.678 (inactive)	0.336	0.276	1.55	0.759 (inactive)	-1.68 (inactive)	5.51 (inactive)	2.97	3.27 (inactive)	0.0757	1.15	1.03	0.0343
O=[N+]([O-])c1ccc(C[n+]2ccc3ccc(O)cc3c2)o1	-0.493	0.449	-0.146	0.169	0.37	1.49	1.11	0.468 (inactive)	0.147	-0.411	0.536	-0.0384 (inactive)	-7.09 (inactive)	-0.5 (inactive)	0.803	-2.03 (inactive)	-0.155	-0.147	0.791	-0.0867
C[C@H]1NC(=O)[C@@H](C)NC(=O)[C@@]23C(=O)N[C@@H](Cc4ccccc4)C2[C@H](C)[C@@]2(C)O[C@H]2C3/C=C/C/C=C\CNC1=O (stereo not given in full)	-0.372	-0.0794	-0.083	-0.167	-0.269	0.631	0.812	0.0028 (inactive)	-0.41	-0.34	-0.0842	1 (inactive)	-0.696 (inactive)	0.581 (inactive)	-0.968	2.41 (inactive)	-0.142	-0.142	-0.129	-0.131
C=C(CCCC)C(=O)CC[C@@H](OC(=O)c1cccnc1)c1cccc(OCCO)c1	0.116	0.908	0.0766	1.07	-0.552	0.544	0.586	0.197 (inactive)	0.344	-0.0645	1.12	-0.323 (inactive)	-2.6 (inactive)	-0.2 (inactive)	0.136	0.493 (inactive)	-0.186	0.491	0.145	-0.145
C[C@@H]1C=CCC(=O)OC[C@H]2O[C@@H](C=C[C@@H]2O)[C@H](C)C=CCC(=O)OC[C@H]2O[C@H]1C=C[C@@H]2O	-0.663	0.919	-0.113	0.526	0.16	-0.0241	0.567	-0.274 (inactive)	0.0915	0.346	1.06	-2.14 (inactive)	-2.87 (inactive)	-1.09 (inactive)	-0.552	0.332 (inactive)	-0.0196	1.37	1	0.0779
O=C1O[C@H](c2ccccc2)[C@H](c2ccccc2)N2[C@H]1[C@@H](C(=O)Nc1nc3ccccc3s1)[C@]1(C(=O)Nc3ccc(C#CC4=CCCCC4)cc31)[C@H]2c1ccccc1OCCO	-0.572	0.255	0.0075	0.552	1.16	1.59	1.06	0.59 (inactive)	0.459	-0.0726	1.56	2.17 (inactive)	1.82 (inactive)	4.5 (inactive)	2.35	-0.0227 (inactive)	-0.0778	1.53	1.1	0.0564
CCC#CCN(Cc1ccccc1Br)[C@H](/C=C/c1ccccc1)[C@@H](O)Cc1ccccc1	1.78	-0.387	-0.176	-0.61	-1.52	-0.0939	-0.11	-0.227 (inactive)	-0.465	-0.271	-0.394	0.629 (inactive)	0.266 (inactive)	1.12 (inactive)	1.22	0.567 (inactive)	0.136	-1.78	-1.11	-0.458
CC(C)N1CC=CC23O[C@@H]4/C=C\CCCOC(=O)C4[C@H]2C(=O)N(CCO)[C@@H]3C1=O (stereo not given in full)	-0.0118	-0.158	-0.156	-0.958	-0.933	2.16	1.12	-0.469 (inactive)	-0.219	-0.257	0.885	-1.92 (inactive)	-3.04 (inactive)	-1.77 (inactive)	1.95	3.25 (inactive)	-0.0766	-0.715	-0.0811	-0.173
COC(=O)C[C@H]1O[C@]2(C(=O)N(C)c3ccccc32)[C@@H](C)[C@@H]1[Si](C)(C)c1ccc(OC)cc1	-0.352	0.0371	-0.005	0.791	0.146	0.367	1.06	-2.07 (inactive)	0.673	-0.0645	0.53	-3.04 (inactive)	-16.7 (active)	-1.54 (inactive)	0.49	1.67 (inactive)	-0.0667	1.07	0.622	0.0104
